Compound activity: PubChem, National Center for Advancing Translational Sciences (NCATS)
VP16 counter – VP16 counterscreen qHTS for inhibitors of ROR gamma transcriptional activity; Drosophila S2 Gal4-VP16 UAS-luciferase, luminescence, 20 h; Potency, µM (titrated, usually from 53.6 µM), without a hit: at the top dose activity, negative = inhibition, hits mostly inhibitors; 310,000 tested, 3.5% active;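 also: Gal4-VP16 expression switched on by copper sulfate through the metallothionein promoter; potency is read from the fitted curve at half-maximal effect; % is scaled to controls: 0 for no effect and ±100 for the full control effect; nearly all actives have a fitted effect of over 50% in size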
SW480 rereplic – A quantitative high throughput screen for small molecules that induce DNA re-replication in SW480 colon adenocarcinoma cells. Potency, µM (series often up to 46.1 µM), for inactives: at the highest dose re-replication activation, most hits filed as activators. SW480 DNA re-replication, Hoechst DNA content imaging, 48 h. 340,000 tested, 1.8% active; also: potency is read from the fitted curve at half-maximal effect; % of control where 0% means no effect; nearly all actives have a fitted effect of over 55% in size
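Image-based DNA-content assay: after two days of treatment, nuclei were labelled with the DNA dye Hoechst and imaged, and hits were compounds raising the count of nuclei showing high fluorescence intensity.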
Chronic BCR inh – qHTS Assay to Find Inhibitors of Chronic Active B-Cell Receptor Signaling | ABC-DLBCL IkBa-CBG/CBR reporter, luminescence ratio, 4 h | Potency, µM (top dose mostly 46.1 µM), for the others: at the highest dose activity change, negative = inhibition, most hits filed as inhibitors | 340,000 tested, 0.05% active; active = well fitted inhibition curve with a large enough effect in the signal ratio, with a control signal flat, not every such curve was filed as active; inconclusive = small, poorly fitted or top-dose-only effect, or effect the other way, or a change in a side signal; the % refers to the signal ratio;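 also: potency is read from the fitted curve at half-maximal effect; plate controls were basal doxycycline-induced cells for no effect and cells given 10 µM MG132 for full effect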
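TMD8 ABC-DLBCL cells carrying doxycycline-inducible green luciferase fused to IkappaBalpha plus unfused red luciferase were exposed to compounds (up to 46 uM) for 4 hrs at 37C. Activity came from the overlap-corrected green/red luminescence ratio.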
MCF10A rereplic – A quantitative high throughput screen for small molecules that induce DNA re-replication in MCF 10a normal breast cells; AID 624296, 2012; MCF 10A DNA re-replication, Hoechst nuclear intensity, 48 h; 350,000 tested, 2.9% active; Potency, µM (highest dose often 46.1 µM), without a hit: at the highest dose activity, positive = re-replication, hits mostly activators; also: potency is read from the fitted curve at half-maximal effect; % of control where 0% means no effect; nearly all actives have a fitted effect of over 50% in size
Giardia killer – Small Molecules that selectively kill Giardia lamblia: qHTS. Giardia lamblia trophozoite viability. activity change, % at 7.66 µM, hits read low. 340,000 tested, 0.15% active; in the data active = activity change below about -80%; inconclusive = between about -30% and that limit;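 also: parasites exposed to compound for two days anaerobically before the ATP read; % is scaled to controls: 0 for no effect and ±100 for the full control effect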
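Giardia lamblia trophozoites (100 cells/well) were incubated with compounds for 48 h at 37 deg C under anaerobic conditions. Viability was read as ATP content by one-step luminescence after 15-30 min at room temperature.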
RORgamma inh – qHTS for inhibitors of ROR gamma transcriptional activity. Drosophila S2 Gal4-RORgamma UAS-luciferase reporter, 20 h. AID 2551, 2010. Potency, µM (titrated, usually from 53.6 µM), for the others: at the highest dose activity change, negative = inhibition, most hits filed as inhibitors. 310,000 tested, 5.4% active; also: potency is read from the fitted curve at half-maximal effect; % is scaled to controls: 0 for no effect and ±100 for the full control effect; nearly all actives have a fitted effect of over 60% in size
Target sequence (P51450 whole entry, looked up, the tested form may be a part): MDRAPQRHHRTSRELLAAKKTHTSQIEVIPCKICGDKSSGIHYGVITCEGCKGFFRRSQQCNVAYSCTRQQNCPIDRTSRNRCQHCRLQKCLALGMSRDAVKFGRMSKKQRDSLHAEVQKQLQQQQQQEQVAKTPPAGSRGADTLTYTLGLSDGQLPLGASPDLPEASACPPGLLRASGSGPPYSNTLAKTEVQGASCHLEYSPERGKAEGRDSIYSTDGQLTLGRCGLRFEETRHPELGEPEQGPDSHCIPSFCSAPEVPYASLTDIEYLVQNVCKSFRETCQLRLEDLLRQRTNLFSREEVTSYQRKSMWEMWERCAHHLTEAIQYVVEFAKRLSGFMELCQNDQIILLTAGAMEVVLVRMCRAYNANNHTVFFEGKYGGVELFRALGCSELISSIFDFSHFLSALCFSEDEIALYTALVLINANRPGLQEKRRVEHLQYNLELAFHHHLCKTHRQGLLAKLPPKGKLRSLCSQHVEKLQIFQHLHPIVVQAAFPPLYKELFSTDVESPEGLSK
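Stably transfected Drosophila Schneider cells are the test system, with ROR gamma fused to Gal4 and luciferase under UAS control; luminescence is read after 20 hr of 700 uM copper sulfate induction at ambient temperature.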
Starred values were filed as active, the others as inactive; u = inconclusive; x = no result shown; [ ] = remark or other dose. Hits are enriched below; roughly 8.3% of the tested compounds scored in any of these assays. Unless noted, calls follow the shape of the dose curve; as a rule, active = well fitted curve in the direction sought with a large enough effect; inconclusive = small, poorly fitted or top-dose-only effect, or another doubt; inactive = no such curve, though single readings can be large; an effect the other way counts as inactive or inconclusive.

SMILES | VP16 counter | SW480 rereplic | Chronic BCR inh | MCF10A rereplic | Giardia killer | RORgamma inh
CCc1ccc(N(C(C)=O)c2nc(CCl)cs2)cc1 | -3% | -6% | 0% | u | 2 | 10%
Oc1c(C(c2ccccc2)N2CCOCC2)ccc2ccccc12 (stereo not drawn) | x | u | x | 16µM* | 2 | x
CCCCOc1ccc(C(=O)CCN2CCOCC2)cc1 | u | u | u | u | -11 | u
COc1ccc2oc(C(=O)OCC(=O)NCCc3ccc(S(N)(=O)=O)cc3)c(C)c2c1 | x | -10% | 0% | 6% | 0 | x
N#Cc1c(C(F)(F)F)cc(-c2ccc(F)cc2)[nH]c1=O | -5% | 452% | -1% | 21µM* | 10 | u
COCCN1CCN(c2cc(-c3ccccc3)nc3cc(-c4cccc(F)c4)nn23)CC1 | -21% | u | u | 21µM* | -11 | u
Cc1ccc(CN2C(=O)N/C(=C\c3ccc(N4CCOCC4)cc3)C2=O)cc1 | 11µM* | 15µM* | u | 15% | -4 | -73%
O=c1c2cccnc2[nH]c(=S)n1Cc1ccccc1 | 4µM* | -7% | -10% | 8% | -3 | 10µM*
c1ccc2sc(-c3ccc4c(c3)OCO4)nc2c1 | 2.2µM* | 8% | u | u | -26 | u
CC[C@]12c3[nH]c4cc(-c5ccco5)ccc4c3CCN1C(=O)[C@@H](CC(=O)NCc1ccc(OC)c(OC)c1)C[C@@H]2C(=O)N1CCN(C(=O)c2ccco2)CC1 | x | 4.1µM* | -4% | 4% | -8 | x
Cc1cccc(NC(=S)N/N=C(\c2ccccc2)C(C)C)c1 | u | -10% | u | 12% | 18 | 4.5µM*
NS(=O)(=O)c1ccc(CCn2c(=S)[nH]c3ccccc3c2=O)cc1 | 2% | u | -10% | u | -27 | u
CCOc1ccc2[nH]c3c(=O)n(CCc4ccc(OC)cc4)cnc3c2c1 | 1% | -10% | -9% | 2% | 18 | 9%
CN1CCN(CCn2c(=S)[nH]c3ccccc3c2=O)CC1 | 5% | -12% | 4% | -7% | -12 | -8%
Cc1ccc(Cl)cc1NC(=O)CNC(=O)N1CC(=O)Nc2ccccc21 | 4% | 29µM* | 0% | -1% | 20 | 3%
O=C(NN=C1CCCC1)c1[nH]c2ccc(Br)cc2c1-c1ccccc1 | u | u | u | u | 8 | 11µM*
COc1ccc(-c2nc3cnc(OC)nc3n(-c3ccc(OC)cc3)c2=O)cc1 | 1% | x | x | x | x | -2%
CCOC(=O)C1=C(C)N(C)C(C)=C(C(=O)OCC)C1c1ccc(Cl)cc1 | 22µM* | u | u | 23µM* | 3 | -25%
CCn1c(C(=O)N2CCCC(C(=O)NCCc3ccc(C)cc3)C2)cc2sccc21 (stereo not drawn) | -7% | u | u | u | -28 | u
COc1cccc(-c2nc(CS(=O)CC(=O)NCCc3ccc(C)cc3)c(C)o2)c1 (stereo not drawn) | 24% | 0% | -18% | -4% | 1 | 3%
COc1cc(OC)cc(C(=O)N/N=C\c2ccoc2)c1 | -8% | 5.8µM* | u | 23µM* | 1 | -34%
O=C(NNC(=O)c1ccccn1)c1cccc([N+](=O)[O-])c1 | u | u | u | -2% | -13 | 10µM*
C/C(=N\NC(=S)NC(C)C)c1cccc([N+](=O)[O-])c1 | 4µM* | -1% | u | 9% | 9 | 1.3µM*
O=C(NCc1ccc(F)cc1)C(c1ccc(Cl)cc1)N(C(=O)c1csnn1)C1CC1 (stereo not drawn) | -3% | 4% | u | 10% | 8 | 8%
O=C(CSc1ncnc2c1oc1ccccc12)NCc1ccco1 | 20µM* | 0% | 1% | 2% | 15 | u
SMILES | VP16 counter | SW480 rereplic | Chronic BCR inh | MCF10A rereplic | Giardia killer | RORgamma inh
CC(=O)NC1CCCc2c1cnn2-c1ccc(C(C)(C)C)cc1 (stereo not drawn) | -29% | 0% | -11% | -1% | -21 | u
C[C@H](CO)N1C[C@H](C)[C@@H](CN(C)Cc2ccc(-c3ccccc3)cc2)Oc2c(NS(=O)(=O)c3cccs3)cccc2C1=O | x | 15% | -1% | u | -8 | x
COc1ccccc1NC(=O)NCCc1c[nH]c2ccccc12 | 0% | -1% | u | 2% | -10 | 21%
N=c1c(C(=O)NCc2ccco2)cc2c(=O)n3ccccc3nc2n1Cc1ccccc1 | -2% | 15µM* | 15% | 18µM* | 6 | 15%
O=C(/C=C\c1cn(-c2ccccc2)nc1-c1ccc2c(c1)OCCO2)N1CCOCC1 | -2% | -70% | -16% | 18µM* | -4 | 11%
O=C(NC(=S)Nc1ccccc1)c1ccc(Br)o1 | 0% | 12% | 3% | 5% | 0 | 3.2µM*
Cc1ccc(S(=O)(=O)Nc2ccnc3ccccc23)cc1 | 7% | -5% | -1% | 8% | -2 | 14%
COc1ccc(C(=O)c2sc(Nc3ccccc3)c(C(=O)Nc3ccc(OC)c(OC)c3)c2N)cc1 | -89% | 7% | 0% | -2% | -4 | u
Cc1nc(SC(C(N)=O)c2ccccc2)c(C#N)c(C)c1C (stereo not drawn) | 13% | -7%[9.22 µM] | -21% | -6% | -2 | -1%
CC(C)(C)n1[nH]c2c3c(ccc2c1=O)C(=O)c1ccccc1C3=O | -19% | 12µM* | u | 17% | u | u
N#Cc1c(NC(=O)C2CC(c3ccccc3Cl)=NO2)sc2c1CCC2 (stereo not drawn) | 3% | -2% | -4% | 21µM* | 19 | 16%
COc1cc(Cl)c(C)cc1NC(=O)c1ccccc1-n1cnnn1 | x | 25% | -1% | -21% | 11 | x
COc1ccc(CN2CCNC(=O)C2CC(=O)N2CCCN(C(C)=O)CC2)cc1OC (stereo not drawn) | -8% | -1% | 2% | 1% | 10 | -2%
COc1ccc(NC(=O)Nc2cccs2)cc1OC | 9% | -12% | u | 2% | -26 | 10%
COc1ccc(C(=O)N=c2nc(-c3ccccc3)n(-c3ccccc3)s2)cc1 | x | x | x | x | 40 | x
COc1cc(/C=N/NC(=O)c2ccccc2)ccc1O | 2% | 1% | u | 10% | 1 | -16%
CCc1cc2c(=O)n(Cc3ccco3)c(SCC(=O)N(C)C3CCS(=O)(=O)C3)nc2s1 (stereo not drawn) | u | -1% | u | 14% | -8 | 10µM*
CCCc1ccc(-c2ccc(/C=C/C(=O)O)cc2)nc1 | u | 0% | u | 12% | u | 0.16µM*
CCOC(=O)C1=C(C)N(C)C(=S)NC1c1ccccc1Cl (stereo not drawn) | u | 2% | 3% | 4% | -2 | 8.9µM*
